# Screens deposited in PubChem by National Center for Advancing Translational Sciences (NCATS).
# Hits are enriched below; roughly 18% of the tested compounds scored in any of these assays.
# TDP1 block = qHTS Assay for Inhibitors of Tyrosyl-DNA Phosphodiesterase (TDP1); Tyrosyl-DNA phosphodiesterase 1 (Homo sapiens), Q9NUW8; recombinant TDP1, AlphaScreen DNA substrate cleavage; Potency, µM (top dose mostly 130 µM), for inactives: at the top dose activity change, negative = inhibition, hits mostly inhibitors; actives 0.28% (n = 350,000); also: potency is read from the fitted curve at half-maximal effect; nearly all actives have a fitted effect of over 40% in size
# Target sequence (Q9NUW8 whole entry, looked up): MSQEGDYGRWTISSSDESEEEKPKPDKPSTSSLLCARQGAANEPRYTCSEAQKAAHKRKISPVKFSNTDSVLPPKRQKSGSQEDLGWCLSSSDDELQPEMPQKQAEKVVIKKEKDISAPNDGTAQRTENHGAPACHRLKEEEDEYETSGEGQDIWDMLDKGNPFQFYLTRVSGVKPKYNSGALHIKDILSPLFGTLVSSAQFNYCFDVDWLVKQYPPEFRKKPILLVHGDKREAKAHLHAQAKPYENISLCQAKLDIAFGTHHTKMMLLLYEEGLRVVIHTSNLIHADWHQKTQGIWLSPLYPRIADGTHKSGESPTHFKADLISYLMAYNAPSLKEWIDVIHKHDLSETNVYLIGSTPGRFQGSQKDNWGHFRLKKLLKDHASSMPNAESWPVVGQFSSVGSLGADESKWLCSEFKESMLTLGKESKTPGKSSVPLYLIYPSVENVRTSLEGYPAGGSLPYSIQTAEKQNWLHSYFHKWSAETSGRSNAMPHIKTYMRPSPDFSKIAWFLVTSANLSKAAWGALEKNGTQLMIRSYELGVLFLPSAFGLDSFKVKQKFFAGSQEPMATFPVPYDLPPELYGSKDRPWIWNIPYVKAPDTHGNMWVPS
#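 E. coli-derived human Tdp1, 1 nM final. Cpd preinc 15 min RT; substrate 15 nM final, 5 min RT; AS bead mix 10 ug/ml final, 10 min RT. Signal loss = tyrosine-FITC cleavage. No-enzyme wells = max signal.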
# CtBP-E1A blk = qHTS Assay for Inhibitors of the CtBP/E1A Interaction; actives 0.49% (n = 340,000); CtBP / adenovirus E1A interaction (AlphaScreen); AID 651724, 2012; AlphaScreen GST-E1A/His-CtBP binding, 1536-well; stronger effect = lower value; activity change, % (test concentration not listed); in the data active = activity change below about -65%; inconclusive = mostly about -30% to -63%
#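 Homogeneous bead-based format: GST-tagged E1A captured on glutathione donor beads, His-tagged CtBP on nickel acceptor beads; compounds precede bead addition by 2 h at 37 °C.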
# DT40 TDP1 CPT = qHTS for Inhibitors of human tyrosyl-DNA phosphodiesterase 1 (TDP1): qHTS in cells in presence of CPT; chicken DT40 Tdp1-/-;hTDP1 cells + 20 nM CPT, ATP luminescence, 48 h; Potency, µM (titrated, usually from 46.2 µM), inactives show at the top dose activity change, negative = growth inhibition, usual class: inhibitors; actives 12% (n = 420,000); also: potency is read from the fitted curve at half-maximal effect; nearly all actives have a fitted effect of over 55% in size
#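 Cell growth measured by CellTiter-Glo luminescence after a minimum 48 h, 37 C compound exposure with 20 nM CPT in Tdp1-knockout DT40 cells stably expressing hTDP1, seeded 400/well; qHTS titration format.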
# Six1-Eya2 blk = qHTS Assay for Inhibitors of the Six1/Eya2 Interaction. actives 0.56% (n = 360,000). AlphaScreen GST-Six1/His-Eya2 binding, biochemical; stronger effect = lower value. activity change, % (no concentration beside the values); in the data active = activity change below about -65%; inconclusive = mostly about -30% to -63%
#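 AlphaScreen luminescence read after one hour at 37 °C in darkness. Pin-transferred compounds met GST-Six1 and His-Eya2 protein (5X stock 250 nM/500 nM) plus glutathione donor and Ni-chelate acceptor beads (5X, 50 ug/mL).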
# DT40 TDP1 no CPT = qHTS for Inhibitors of human tyrosyl-DNA phosphodiesterase 1 (TDP1): qHTS in cells in absence of CPT. DT40 Tdp1-/- hTDP1 cells, no CPT, ATP luminescence, 48 h. Potency, µM (highest dose often 46.2 µM), for inactives: at the highest dose activity change, negative = growth inhibition, hits mostly inhibitors. AID 686978, 2013. actives 15% (n = 420,000); also: potency is read from the fitted curve at half-maximal effect; nearly all actives have a fitted effect of over 55% in size
#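 Growth kinetics read by CellTiter-Glo luminescence after ≥48 hr at 37 °C. Cells: DT40 Tdp1-/- stably carrying human TDP1, 400 per well, compound exposure in the absence of CPT (DMSO vehicle).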
# IL-1B inflam inh = qHTS for Inhibitors of Inflammasome Signaling: IL-1-beta AlphaLISA Primary Screen. THP-1 LPS/ATP IL-1B secretion, AlphaLISA, 16 h; stronger effect = lower value. activity change, % at 57.5 µM. actives 4.7% (n = 360,000); in the data active = activity change below about -50%; inconclusive = mostly about -30% to -49%
#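 Secreted IL-1B measured by AlphaLISA bead assay after 16 h compound exposure of THP-1 cells; compounds (final up to 57.5 uM) added 1 h before LPS (250 ng/mL) and ATP (1.25 mM) stimulation; lower signal means less secretion.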
# Numbers without * were called inactive; ? = inconclusive; . = no result shown; [ ] = dose if it differs, or a comment. Unless noted, calls follow the shape of the dose curve; as a rule, active = well fitted curve in the direction sought with a large enough effect; inconclusive = small, poorly fitted or top-dose-only effect, or another doubt; inactive = no such curve, though single readings can be large; an effect the other way counts as inactive or inconclusive. % is scaled to controls: 0 for no effect and ±100 for the full control effect.
SMILES,TDP1 block,CtBP-E1A blk,DT40 TDP1 CPT,Six1-Eya2 blk,DT40 TDP1 no CPT,IL-1B inflam inh
COc1ccc(-c2onc(C)c2C)cc1S(=O)(=O)N1c2ccccc2CC1C (stereo not drawn),3%,.,23µM*,.,?,.
COc1ccc(S(=O)(=O)N2CCC[C@H]2C(=O)N2CCC[C@H]2C(=O)NCc2ccccn2)cc1C,.,4,0%,9,-26%,-7
Cc1cccc(OCC(=O)Nc2nnc(S(=O)(=O)N3CCCCC3)s2)c1,.,1,-19%,-2,-30%,6
COc1ccc(NC(=O)CCSc2ccc3ccccc3n2)cc1,1%,4,-10%,4,-16%,38
CC1CN(S(=O)(=O)c2cc(C(=O)N3CCCCC3C)ccc2Cl)CC(C)O1 (stereo not drawn),1%,0,-78%,-4,1.8µM*,37
COc1ccc(C(c2nnnn2Cc2ccccc2)N2CCN(c3ccccc3)CC2)cc1 (stereo not drawn),4%,-6,-6%,-14,-8%,7
CCN1C(=O)N(c2cccc3ccccc23)C(C)=CC1(C)C,4%,1,?,-4,23µM*,6
CSc1cccc(NS(=O)(=O)c2ccc(-c3coc(C)n3)cc2)c1,5%,15,?,1,15µM*,17
COc1ccc(NC(=O)COc2ccc(/C=C/c3cccc[n+]3C)cc2OC)cc1,.,6,0%,2,-10%,-16
Cc1cc(NC(=O)Cn2nnc3sc4c(c3c2=O)CCC(C(C)(C)C)C4)no1 (stereo not drawn),11%,-4,11µM*,-12,?,-27
COCCn1c(=O)[nH]c2cc(C(=O)N3CCN(Cc4ccc5c(c4)OCO5)CC3)ccc2c1=O,.,4,-30%,6,-2%,13
CCCN(CC1CC1)C(=S)Nc1ccc(Oc2ccccc2)cc1,8%,-3,?,-5,16µM*,29
COc1cc(/C=C(\C#N)C(=O)NCC2CCCO2)ccc1OCC(=O)O (stereo not drawn),5%,-24,-2%,5,?,-10
O=C(NCc1ccc2c(c1)OCO2)C(c1ccco1)N(C(=O)c1csnn1)c1ccccc1 (stereo not drawn),2%,3,?,2,-21%,19
O=C(/C=C/c1ccccc1)c1ccccc1,6%,5,15µM*,-1,-69%,?
O=C1C(Cl)=C(Nc2ccc(O)cc2)C(=O)c2ccccc21,4%,-16,21µM*,0,?,-105*
CC(C)(CNC(=O)c1ccc([N+](=O)[O-])c(Cl)c1)CNC(=O)c1ccc([N+](=O)[O-])c(Cl)c1,8%,-4,18µM*,-13,21µM*,-113*
COc1cc(C(=O)NC2(C(F)(F)F)NC(=O)N(CCCc3ccccc3)C2=O)cc(OC)c1OC (stereo not drawn),5%,0,?,-10,?,-6
Nc1nc(CN2CCOCC2)cs1,4%,3,?,-2,29µM*,10
O=C(CCc1nc(-c2ccccc2F)no1)NC1CCCCCC1,-2%,0,?,-3,29µM*,20
COc1cc(NC(=O)C2CCCN2C(=O)C2CCC(C)CC2)cc(OC)c1OC (stereo not drawn),5%,0,?,-1,?,33
CC(=O)Nc1ccc(SCC(=O)Nc2ccccc2-c2ccccc2)cc1,0%,21,?,15,23µM*,25
COc1ccc(O)c(C2=Nc3ccccc3N=C(c3ccccc3)C2)c1,6%,-11,23µM*,-1,18µM*,17
CCOC(=O)C(=CNc1ccc(NC2=NCC(C)(C)S2)cc1)C(=O)OCC,.,3,18µM*,-1,9.2µM*,?
COc1cccc(CN(C)C(=O)c2cc(COc3c(F)cccc3F)on2)c1,-5%,10,-22%,-1,-16%,-2
SMILES,TDP1 block,CtBP-E1A blk,DT40 TDP1 CPT,Six1-Eya2 blk,DT40 TDP1 no CPT,IL-1B inflam inh
CCCCC[C@@H]1C=C(C(=O)O)[C@H](c2ccc(Cl)cc2)N1S(=O)(=O)c1ccc(C)cc1,0%,2,?,-4,?,2
COCC(=O)Nc1cc([N+](=O)[O-])ccc1C,1%,1,23µM*,1,?,-5
CCN(Cc1ccncc1)C(=O)c1cc(COc2ccc(C)c(C)c2)on1,-1%,7,-27%,0,?,-53*
Cc1sc2ncn(CC(=O)NCCCN3CCC(C)CC3)c(=O)c2c1S(=O)(=O)N1CCC(C)CC1,0%,0,11%,7,-1%,1
COc1ccc(Nc2oc(/C=C/c3cccc(OC)c3)nc2C#N)cc1,5%,.,18µM*,.,?,.
COCCCn1c(-c2ccc(S(=O)(=O)N3CCOCC3)cc2)csc1=Nc1ccccc1,7%[12.3 µM],-7,18µM*,-9,15µM*,0
CC(C)C1N=C2c3ccccc3N=C(SCC(=O)NCc3ccc(Cl)cc3)N2C1=O (stereo not drawn),1%,.,?,.,?,.
C=C(C)Cn1c(-c2ccc(OC)cc2)nc2ccccc21,2%,0,13µM*,7,15µM*,-1
O=C(Nc1ccccc1)Nc1ccc2snnc2c1,2%[56.1 µM],0,?,-10,18µM*,-19
CCOC(=O)CCCCC(=O)c1[nH]c(=O)[nH]c1C[n+]1ccc(C)cc1,-3%,.,8%,3,11%,?
Cc1cccc(C)c1-n1ncc(C(=O)NCCCN2CCC(C)CC2)c1C1CCN(C(=O)OC(C)(C)C)CC1,-6%,.,?,.,21µM*,.
COC(=O)c1cnc(Oc2ccc(NC(=O)NC(=O)c3c(F)cccc3Cl)cc2)cc1C(F)(F)F,6%,7,3.3µM*,0,4.1µM*,65
CCOc1ccc(CC(=O)NCCc2csc(-c3ccc(Cl)cc3)n2)cc1,-3%,.,?,.,16µM*,.
CCOc1ccc(-c2cc(-c3nc(-c4ccc(OC)c(OC)c4)no3)[nH]n2)cc1,0%,.,16µM*,.,6.5µM*,.
O=C(Cn1ccccc1=S)c1ccc(Cl)c(Cl)c1,.,-13,-2%,-10,-21%,-81*
